Source: the supplement of paper PMC10681739

How the values were obtained:
RUNX1 [1] = molecular target: RUNX1 (UniProt Q01196); experiment: RUNX1 binding intensity (PBM fluorescence), RUNX1 alone (arbitrary fluorescence units); higher = stronger binding; details: RUNX1 concentration 2 nM; ETS1 concentration 0 nM
Experimental: (§1)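 Cooperative gcPBM on 36-bp genomic probes with neighbouring ETS1 and RUNX1 sites. Recombinant human RUNX1 (2 nM) was incubated alone or with ETS1 (25 nM) and detected with anti-RUNX1 antibody plus Alexa488 secondary. Values are medians over 4 replicate spots; the RUNX1+ETS1 data were normalised to the RUNX1-only data. The probes sit in constant array flanks that are not printed.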

ETS1 [2] = molecular target: T1, ETS1 (UniProt P14921); experiment: ETS1 binding intensity (PBM fluorescence) in presence of RUNX1, normalised to ETS1-only experiment (arbitrary fluorescence units); higher = stronger binding; details: ETS1 concentration 1 nM; RUNX1 concentration 25 nM
T1 sequence: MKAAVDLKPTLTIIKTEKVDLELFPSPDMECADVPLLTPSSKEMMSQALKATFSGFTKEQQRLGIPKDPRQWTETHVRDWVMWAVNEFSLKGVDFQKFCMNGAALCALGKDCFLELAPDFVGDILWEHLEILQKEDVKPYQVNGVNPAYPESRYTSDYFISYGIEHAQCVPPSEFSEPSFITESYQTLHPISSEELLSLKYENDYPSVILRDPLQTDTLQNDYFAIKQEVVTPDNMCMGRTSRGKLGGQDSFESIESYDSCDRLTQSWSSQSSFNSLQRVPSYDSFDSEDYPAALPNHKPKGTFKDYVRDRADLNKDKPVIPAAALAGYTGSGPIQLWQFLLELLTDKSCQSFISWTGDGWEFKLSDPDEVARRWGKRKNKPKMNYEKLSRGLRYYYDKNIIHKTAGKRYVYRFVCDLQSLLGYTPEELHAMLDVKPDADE

RUNX1 [3] = molecular target: RUNX1 (UniProt Q01196); experiment: RUNX1 binding intensity (PBM fluorescence) in presence of ETS1, normalised to RUNX1-only experiment (arbitrary fluorescence units); higher = stronger binding; details: RUNX1 concentration 2 nM; ETS1 concentration 25 nM
Experimental: as §1

ETS1 [4] = molecular target: T1, ETS1; experiment: ETS1 binding intensity (PBM fluorescence), ETS1 alone (arbitrary fluorescence units); higher = stronger binding; details: ETS1 concentration 1 nM; RUNX1 concentration 0 nM
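Wherever RUNX1 binding intensity (PBM fluorescence) in presence of ETS1, normalised to RUNX1-only experiment is given: Full-length recombinant human ETS1 or RUNX1 bound to double-stranded 36-bp genomic probes on microarrays, detected by protein-specific primary antibody and Alexa488 secondary, spot fluorescence as median of four replicate spots.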
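Wherever RUNX1 binding intensity (PBM fluorescence), RUNX1 alone is given: Full-length recombinant human RUNX1 bound to double-stranded 36-bp genomic probes on a high-density microarray, scored as Alexa488 fluorescence per spot via anti-RUNX1 antibody, median of four replicate spots.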

RUNX1, sequence (Q01196 whole entry): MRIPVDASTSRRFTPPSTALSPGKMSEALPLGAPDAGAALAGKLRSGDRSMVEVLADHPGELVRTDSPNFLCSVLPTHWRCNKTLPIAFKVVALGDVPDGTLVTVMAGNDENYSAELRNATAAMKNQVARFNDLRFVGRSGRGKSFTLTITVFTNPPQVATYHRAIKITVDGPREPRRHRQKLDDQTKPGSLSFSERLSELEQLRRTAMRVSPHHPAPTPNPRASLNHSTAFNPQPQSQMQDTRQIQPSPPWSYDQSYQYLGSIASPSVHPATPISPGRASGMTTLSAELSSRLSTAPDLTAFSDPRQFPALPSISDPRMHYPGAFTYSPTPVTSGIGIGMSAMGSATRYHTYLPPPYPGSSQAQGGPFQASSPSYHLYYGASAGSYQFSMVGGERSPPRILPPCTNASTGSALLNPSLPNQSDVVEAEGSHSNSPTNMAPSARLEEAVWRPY

Sequence | RUNX1 binding intensity (RUNX1 [1]) | ETS1 binding intensity (ETS1 [2]) | RUNX1 binding intensity (RUNX1 [3]) | ETS1 binding intensity (ETS1 [4])
GCACCCGGCACTACTTCCCGACCCGCATCCCCCGCC | 1260 | 683 | 1320 | –
CCACCGTCCCCGGAAATAACCGCGCCTGCCTCTCAA | 1330 | 3290 | 2090 | –
TCAATAAGACAGGATGTTCTCCAACCGCATTAAGCT | 854 | 22100 | 2910 | –
ACTATTTTTAGACTTCCCCACCCCGCAGTTTCAAGG | 1270 | 554 | 1010 | –
GCTTCTTCCGGCCGGGCCGAGAGGTGGTTACATTCG | 792 | 700 | 1940 | –
GCCAGGAGGACTTCCGGGTGGGTGTGGTATCTGCGA | 780 | 2540 | 2300 | –
CTAAGCAGAGGCCGGAAGCGGTGGTTTTTAGCGGCT | 677 | 20400 | 2090 | –
TACCTACAGGAAATGAGACACACCGCAGGCCGATCC | 868 | 7670 | 1770 | –
AGCTGCTGTTTTCCGGCTGCGGCACTGGATGAAGGA | 711 | 422 | 1350 | –
GGGCAGGAAGGAAGAGGGCTCCTCCCCACAAGCTCT | 738 | 492 | 862 | –
CTCACTCATCTGACTTCCTGCGGTTTACGACAACAG | 11100 | 1970 | 17400 | –
CTGGAGAGGATGTGGCCCCAGTGTGGTTCTGTAACT | 837 | 776 | 1170 | –
TCCTCCGTTTCCGTAGTTCCGAGTTGCGGTTTCTCC | 12000 | 3790 | 15200 | –
GTATGGGAAGTGATCTGGCTGCAAACCGCAAGAGAG | 4520 | 2730 | 7290 | –
AGAAGCTGCACCCGGAAATGAAACCACCAGGACCTC | 887 | 9310 | 1380 | –
CTTACAGTCACAACAGGATGTGGTTTGACATTTACT | 869 | 32800 | 3860 | –
TTGTCTGCATCCTGTGCTGTGTGGTAGCTCTGGGTT | 702 | 541 | 1490 | –
TCTTTGAGAAGCGGATGTGGTAAACTTGCCTCTGTT | 801 | 36600 | 10000 | –
GAGCGGAAACCCGAGAGTCAGTTCAACCACAGCCAC | 889 | 980 | 1010 | –
ACCAGCCCAGGAAGCATCTGCGGTTCAAGTGGCCAC | 1130 | 1470 | 1750 | –
GGCCCCTGCTTCCGGGTGTGACGCGAACCGCGGGCA | 687 | 1050 | 1400 | –
TAAGCAGGGAATAGAGGAAGTGGTTTTGTCTCAGGC | 779 | 7880 | 1780 | –
GACTATGTGCTTCCGGTCTCCAATACCGCAGGAGGG | 981 | 13600 | 2690 | –
CCTCCTCCAGACCATCCTGGAAACCACTGCCGTTCT | 1380 | 488 | 1360 | –

Sequence | RUNX1 binding intensity (RUNX1 [1]) | ETS1 binding intensity (ETS1 [2]) | RUNX1 binding intensity (RUNX1 [3]) | ETS1 binding intensity (ETS1 [4])
GCCGCTGGGTAGGCGGAAGTAGCCGCAGGCATGGCA | 760 | 7400 | 1000 | –
AGCTTTCCTTTTCCGGTTGCGGCGCCGCGCGTTGAT | 926 | 1820 | 2340 | –
GCACGCCATCGAGGAAGTGGGTTTACTGTGTATTTC | 723 | 1110 | 934 | –
GTGCTCCTCGCTTCCTCCGCGGTCTTCCGAGCGGTC | 1150 | 365 | 1370 | –
GACTGGACAACTTCCTGGTGGAAAACCGCGACTCTT | 1050 | 2930 | 2340 | –
CTACAAACGGCTTCCTCCTGCCTAACCACAACCTCA | 3280 | 1130 | 5340 | –
AGTACGATGGGAGGAAGTGGTTTGTAAGAGGAGGAC | 640 | 3390 | – | 1740
GTTTTCAAGGCAGGAAGTGGCTGTGGTGGCACGGAG | 789 | 21300 | – | 13700
TGTCAGCTGCGTTTCCGCGGTCGCGGGTGAGTGTGC | 752 | 588 | – | 418
CAACACAGGATGTGCAGTATTATACCGCAAAGCACT | 1150 | 6950 | – | 1710
TGGGGACCACTGTCAGGATGTGGTCACTGGAGTCAC | 831 | – | – | 1020
GGACCGGAAGTAGGTTTCTACCCGACCGCATTTTAC | 889 | 43900 | – | 12100
CGGGAACACCCACTTCCGCCACAGACCTGCTCAAAA | 1090 | 1380 | – | 1400
CCAGGGCCGGAAGTGCTGGTGGTGGTTTCCATCATG | 733 | – | – | 8960
GGGGCTGGGAAAGGATGTGGTAAGGGCCAGTCAGTC | 749 | 3240 | – | 884
CTGTGACACGTGCGGAAGCTGTGGTAAGTGCATCCA | 840 | – | – | 1130
GAGTCGCTTCCGCTCCCGCCCCGCTCTGTGGCGTAG | 748 | 1330 | – | 1180
CCTTGCTGCAGGATGCTCTAACCACAAGCCCAGGAG | 2370 | 2720 | – | 528
AAACTCCCCCACTTCCGCCCACAGCCCTCTGGGCTT | 984 | 2120 | – | 2010
TGGAAGCGGCTTCCGGGGTGAATGCGGTTGGATCGT | 1030 | 3990 | – | 1150
TGCAGCCTATTTCCTCTAACCCGCAGATCCACTATG | 1470 | 728 | – | 536
GTCCCCGTAACAGGATGTGGTGAGCTGTTATACCAC | 802 | – | – | 6710
CCTCACTAACATCCTGTTGAGGTGTCCCACAAACCA | 801 | 1090 | – | 1110
